Compound activity as filed in PubChem.
Hits are enriched below; roughly 3% of the tested compounds scored in any of these assays.
EWS-Fli block: EWS/Fli-driven NR0B1 reporter inhibitors, primary screen, A673 cells, NR0B1 luciferase, luminescence, MLPCN library; viability-normalised; inhibition, % at 12.6 µM; hit rate 0.67% among 350,000; AID 651661, 2012;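 active means mean inhibition of at least 50% after viability correction, with every replicate also passing that limit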;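 further: firefly luciferase signal divided by Alamar Blue viability fluorescence both relative to DMSO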
ABHD5-PLIN5 inh: ABHD5-PLIN5 interaction inhibitors, primary screen, cell lysate, split luciferase complementation, luminescence; hit rate 0.78% among 360,000; inhibition, % at 4 µM; Split G. princeps luciferase complementation, 4 h;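 active means inhibition above the mean inhibition across every tested compound plus 3 SD, cut at about 22% in these data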;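 further: 0% = DMSO only wells and the 100% control is not disclosed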
Target sequence (Q00G26 whole entry, looked up): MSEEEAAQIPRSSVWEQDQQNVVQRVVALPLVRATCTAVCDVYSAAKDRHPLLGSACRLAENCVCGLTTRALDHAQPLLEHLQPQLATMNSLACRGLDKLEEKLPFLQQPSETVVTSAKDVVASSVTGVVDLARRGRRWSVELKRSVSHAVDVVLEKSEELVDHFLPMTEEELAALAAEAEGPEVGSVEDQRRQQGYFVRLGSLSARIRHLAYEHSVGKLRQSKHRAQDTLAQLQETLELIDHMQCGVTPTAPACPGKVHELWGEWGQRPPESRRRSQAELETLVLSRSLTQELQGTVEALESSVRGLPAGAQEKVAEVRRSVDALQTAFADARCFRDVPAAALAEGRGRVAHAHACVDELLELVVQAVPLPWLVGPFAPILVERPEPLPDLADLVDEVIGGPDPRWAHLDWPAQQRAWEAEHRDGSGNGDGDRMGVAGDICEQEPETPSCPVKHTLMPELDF
Target sequence (Q8WTS1 whole entry, looked up): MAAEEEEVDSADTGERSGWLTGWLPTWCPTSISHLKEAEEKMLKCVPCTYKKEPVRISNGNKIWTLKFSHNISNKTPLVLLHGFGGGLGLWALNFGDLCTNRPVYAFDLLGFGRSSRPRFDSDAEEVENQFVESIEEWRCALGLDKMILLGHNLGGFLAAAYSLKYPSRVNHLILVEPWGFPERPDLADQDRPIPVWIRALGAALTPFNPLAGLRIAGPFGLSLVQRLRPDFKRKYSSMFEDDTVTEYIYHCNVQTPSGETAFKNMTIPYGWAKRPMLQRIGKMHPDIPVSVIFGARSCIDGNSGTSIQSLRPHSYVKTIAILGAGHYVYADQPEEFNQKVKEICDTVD
TRPM1 prom inh: inhibitors of MITF-dependent TRPM1 promoter reporter, primary screen, cell-based, SK-MEL-5, single point, luciferase | SK-MEL-5 TRPM1 promoter luciferase, 24 h | inhibition, % at 12.5 µM | hit rate 0.83% among 330,000 | AID 488899, 2010;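 active means mean inhibition across replicates of 60% or more, whatever share of single replicates reaches that level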
PAX8 inh HTS: inhibitors of PAX8-driven TPO luciferase reporter, primary screen, RMG-I cells, single concentration | SteadyGlo, 24 h | hit rate 1.2% among 360,000 | inhibition, % at 12.6 µM;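 active means mean replicate inhibition at least 60% with every replicate also reaching 60%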;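 further: luciferase light reporting Pax8 driven TPO promoter activity; plate controls were median of neutral control wells for no effect and mitoxantrone controls for full effect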
Shn3 inh set2: reduction of Shn3 3'UTR firefly luciferase signal, primary screen, Schnurri-3 inhibitor project, cell-based, Clone20 osteoblasts, set 2 | AID 588674, 2011 | Clone20 osteoblast Shn3 3'UTR firefly luciferase, 24 h | inhibition, % at 12.5 µM | hit rate 0.52% among 360,000;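 active means mean inhibition of at least 75% with every replicate also reaching 75%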;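 further: 0% = median of neutral control wells and 100% = pilot-screen positive control compound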
Peg3 prom inh-1: Peg3 promoter-driven luciferase inhibitors, primary screen, cell-based, HeLa, luciferase luminescence. HeLa PEG-Prom luciferase reporter, overnight. inhibition, % at 20 µM. hit rate 1.7% among 360,000;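 active means inhibition of at least 50% at 20 µM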
Peg3 prom inh-2: Peg3 promoter reporter inhibitors, retest, confirmation, cell-based, HeLa, luciferase reporter, single concentration; shares compounds with Peg3 prom inh-1; HeLa PEG-Prom luciferase reporter, luminescence, overnight; inhibition, % at 20 µM; hit rate 84% among 1,300; AID 602417, 2012;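 active means at 20 µM dose, 40% or more inhibition averaged across four replicates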
The depositor's hits bear a star; ? = inconclusive; nt = no result shown.

SMILES	EWS-Fli block	ABHD5-PLIN5 inh	TRPM1 prom inh	PAX8 inh HTS	Shn3 inh set2	Peg3 prom inh-1	Peg3 prom inh-2
CCCN1C=CC(=C2C(=O)c3ccccc3C2=O)C=C1	nt	4	105*	nt	77	105*	94*
COc1cc(C(=O)Nc2nc(OC)c(-c3ccccc3)c(OC)n2)cc(OC)c1OC	nt	-4	15	nt	25	50*	43*
COc1ccc(S(=O)(=O)N2c3ccccc3OCC2c2ccccc2)cc1 (stereo not given)	nt	-4	22	0	13	50*	46*
C/C(=N\NC(=O)c1nnn(-c2nonc2N)c1CN1CCc2ccccc21)c1ccccc1O	5	-3	30	25	?	55*	66*
C[C@@H]1CN([C@@H](C)CO)C(=O)c2cc(NS(=O)(=O)c3ccccc3)ccc2O[C@H]1CN(C)C(=O)NC1CCCCC1	5	nt	nt	17	nt	nt	nt
COc1ccc(Cl)cc1CC1(C)C(=O)Nc2ccc(-c3ccccc3OC)cc21 (stereo not given)	5	6	nt	-4	32	18	nt
Cc1ccccc1NC(=O)Nc1nc(C(N)C2CCCCC2)cs1 (stereo not given)	-6	11	nt	6	12	86*	81*
CO[C@@H]1CN(C)C(=O)c2ccc(NC(C)=O)cc2OC[C@H](C)N(CCc2ccccc2)C[C@H]1C	16	nt	nt	nt	nt	nt	nt
C/C=C/c1ccc([C@H]2[C@@H](CO)N(C(C)=O)[C@@H]2CNC(=O)CC2CC2)cc1	-10	nt	nt	10	nt	nt	nt
CC(=O)N1CCN(c2cc(-c3ccccc3)nc3cc(-c4cccc(Cl)c4)nn23)CC1	19	-5	nt	3	0	55*	58*
CN(C)CCN(C(=O)CCS(=O)(=O)c1ccccc1)c1nc2c(F)cccc2s1	6	0	-12	7	-11	-21	nt
NC(=O)CC(NC(=O)Cc1cccc2ccccc12)c1ccc(NC2CCCCC2)c([N+](=O)[O-])c1 (stereo not given)	0	-5	-1	-8	3	78*	14
CC(C)NC(=O)N(C)C[C@@H]1Oc2cc(-c3ccccc3F)ccc2S(=O)(=O)N([C@H](C)CO)C[C@@H]1C	6	nt	nt	nt	nt	nt	nt
C[C@H](CO)N1C[C@H](C)[C@H](CN(C)S(=O)(=O)c2ccc(Cl)cc2)Oc2ccc(NC(=O)Cc3cn(C)c4ccccc34)cc2CC1=O	17	nt	nt	36	nt	nt	nt
COc1ccc(NC(=O)Nc2nc(C(N)C3CCCCC3)cs2)cc1 (stereo not given)	13	-2	nt	-32	-36	54*	71*
CCN(c1ccccc1)S(=O)(=O)c1ccc(C(=O)Nc2ccncc2)cc1	17	2	12	6	29	29	nt
COc1cc(NC(=O)CN2CC(c3ccccc3)CC2=O)cc(OC)c1 (stereo not given)	-1	1	nt	-3	-39	10	nt
O=C(N/N=C/c1c(O)ccc2ccccc12)c1ccc(CO)nc1	4	8	46	71*	82	55*	70*
COc1cccc(N2CCN(CC(=O)Nc3ccccc3C(=O)NCc3ccccc3)CC2)c1	9	2	4	22	15	57*	51*
O=C(Nc1ncc([N+](=O)[O-])s1)c1ccc2c(c1)OCO2	49	5	65*	75*	30	70*	64*
CN1CCC2(CC1)N=C(c1ccc(F)cc1)C(=S)N2C(=O)c1ccc(C(C)(C)C)cc1	19	-2	14	-1	9	70*	84*
Oc1ccc(N=Nc2n[nH]c(-c3ccc(Cl)cc3)n2)cc1	-22	3	-1	nt	-9	78*	nt
CC(=O)Cn1nnc2sc3c(c2c1=O)CCC(C(C)(C)C)C3 (stereo not given)	-80	-2	-77	-166	-74	-244	nt
OCCN1CCN(C2CCC(c3ccc(F)cc3)c3ccc(F)cc32)CC1 (stereo not given)	32	16	13	19	nt	56*	73*
CC(C)NC(=O)N(C)C[C@@H]1OCCCC[C@@H](C)Oc2ccc(NC(=O)C3CCCCC3)cc2C(=O)N([C@@H](C)CO)C[C@H]1C	nt	nt	nt	13	nt	nt	nt
SMILES	EWS-Fli block	ABHD5-PLIN5 inh	TRPM1 prom inh	PAX8 inh HTS	Shn3 inh set2	Peg3 prom inh-1	Peg3 prom inh-2
Cc1ccc(C(c2c(O)nc3n(c2=O)CCS3)c2c(O)nc3n(c2=O)CCS3)cc1	-9	13	12	-16	12	7	nt
CCCCC(=O)NC(c1ccc(N(CC)CC)cc1)c1ccc2cccnc2c1O (stereo not given)	49	11	58	93*	94*	59*	70*
C[C@H](CO)N1C[C@H](C)[C@H](CN(C)Cc2ccc(C(=O)O)cc2)Oc2ccc(NC(=O)CCC(F)(F)F)cc2C1=O	-10	nt	nt	10	nt	nt	nt
Nc1cc2c3c(cccc3c1)C(=O)N(CCN1CCCC1)C2=O	39	5	90*	11	6	107*	95*
CCCCC(=O)NC(c1ccccc1OC)c1ccc2cccnc2c1O (stereo not given)	40	9	78*	88*	94*	62*	69*
O=C(c1ccoc1)N1CCN(c2cc(-c3cccnc3)nc3cc(-c4cccc(Cl)c4)nn23)CC1	13	-1	nt	32	32	54*	29
C[C@H]1CN([C@@H](C)CO)S(=O)(=O)c2ccc(C3=CCCCC3)cc2O[C@@H]1CN(C)S(=O)(=O)c1cn(C)cn1	-2	nt	nt	3	nt	nt	nt
COc1ccc2c3c([nH]c2c1)[C@@H](CO)N(C)CC31CN(C(=O)c2ccccn2)C1	3	nt	nt	nt	nt	nt	nt
CCOc1ccc(C(Nc2cccnc2)c2cc(Cl)c3cccnc3c2O)cc1 (stereo not given)	43	9	43	?	77	46	nt
CCN(CC)S(=O)(=O)c1ccc(N2CCN(S(=O)(=O)c3ccccc3)CC2)nc1	14	6	10	4	19	14	nt
CN(C)CCCN1c2ccccc2Sc2ccc3ccccc3c21	4	13	0	0	-5	61*	98*
CN1CCN(C(=O)CCCN2C(=O)/C(=C/c3ccccc3)SC2=S)CC1	-27	0	-8	8	-102	25	nt
COc1ccc2c3c([nH]c2c1)[C@H](CO)N(C(=O)c1cccnc1)CC31CCN(C(=O)NC(C)C)CC1	-8	nt	nt	nt	nt	nt	nt
O=C(O)c1ccc(CN2C(=O)c3cccc4c([N+](=O)[O-])ccc(c34)C2=O)cc1	nt	-7	12	nt	73	103*	90*
CCN1[C@@H]2c3ccc(-c4ccccc4OC)c(=O)n3C[C@@H]2[C@@H](CO)[C@@H]1C(=O)N(C)C	-2	nt	nt	6	nt	nt	nt
Cc1ccc(-n2c(N)c(C(=O)Nc3c(C)n(C)n(-c4ccccc4)c3=O)c3nc4ccccc4nc32)cc1	22	-2	0	16	26	76*	51*
